According to PubChem BioAssay (EPA / NIEHS):
Inconclusive results are not listed. Calls of active or inactive are those of the source. Rule for the calls, unless noted: active = hit-call score of the fitted dose curve at least 0.9, where 1 is the maximum; inactive = score below 0.9.

How the values were obtained:
[1] = CCTE_Deisenroth_H295R-HTRF_384WELL_ESTRADIOL: CCTE's H295R-HTRF Assay Evaluation of Estradiol Concentration, Deisenroth Lab (AID 2284361); settings: actives raise or lower the signal
Method in brief: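 H295R cells exposed 48 h to chemicals at 0.001 - 100 uM final (nine points, triplicate); estradiol in conditioned medium measured by HTRF immunoassay, fitted bidirectionally versus DMSO. Viability by CellTiter-Glo on same plates.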

[2] = CCTE_Deisenroth_H295R-HTRF_384WELL_TESTOSTERONE: CCTE's H295R-HTRF Assay Evaluation of Testosterone Concentration, Deisenroth Lab (AID 2284373); settings: actives raise or lower the signal
Method in brief: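 Secreted testosterone was quantified by HTRF immunoassay of medium from human adrenocortical H295R cells after 48 h chemical exposure at 0.001–100 uM final. Gain or loss was fitted against DMSO. ATP-based viability was read on matched wells, five experimental replicates.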

[3] = CCTE_Deisenroth_H295R-HTRF_384WELL_CTOX: Cytotoxicity Assessment in CCTE's H295R-HTRF Assay, Deisenroth Lab (AID 2284380; active = hit-call score of the fitted dose curve at least 0.9, where 1 is the maximum)
Method in brief: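 H295R adrenocortical carcinoma cells plated 24 h, then exposed 48 h to nine-point series 0.001–100 uM final, triplicate, n=5. ATP measured by CellTiter-Glo 2.0 luminescence on same plates after medium collection; loss versus DMSO.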

[4] = UKN5_HCS_SBAD2_cell_viability: Viability Assessment in the University of Konstanz (UKN) Leist Lab Neurite Outgrowth Assay in human iPSC-derived immature Dorsal Root Ganglia Neurons (UKN5) (AID 2284056)
Method in brief: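 iPSC-derived immature peripheral neurons (SBAD2) seeded on Matrigel with CHIR99021, SU5402 and DAPT, dosed 1 h later for 24 h. Viability from Hoechst H-33342 and calcein-AM live staining, high-content imaging; bidirectional fit versus DMSO.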

[5] = UKN5_HCS_SBAD2_neurite_outgrowth: University of Konstanz (UKN) Leist Lab Neurite Outgrowth Assay in human iPSC-derived immature Dorsal Root Ganglia Neurons (UKN5) (AID 2284070); settings: actives raise or lower the signal
Method in brief: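 SBAD2 iPSC-derived immature peripheral neurons on Matrigel, 100.000 cells/cm2, medium with CHIR99021 (1.5 uM), SU5402 (5 uM), DAPT (5 uM); compound added 1 h post-seeding for 24 h. Calcein-AM neurite area by high-content imaging; Hoechst H-33342 viability; bidirectional fit vs DMSO.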

[6] = UKN2_HCS_IMR90_neural_migration: University of Konstanz (UKN) Leist Lab Neural Crest Cell Migration Assay in human induced IMR90 Pluripotent Stem Cells (UKN2) (AID 2284204); settings: actives raise or lower the signal
Method in brief: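 iPSC-derived IMR90 neural crest cells on PLO/laminin/fibronectin were seeded around silicone stoppers; after stopper removal, migration in N2-S medium with EGF and FGF ran 24 h before 24 h chemical exposure. Calcein-AM/Hoechst high-content imaging; bidirectional fit versus DMSO.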

[7] = UKN4_HCS_LUHMES_neurite_outgrowth: University of Konstanz (UKN) Leist Lab Neurite Outgrowth Assay in human LUHMES cells (UKN4) (AID 2284206); settings: actives raise or lower the signal
Method in brief: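 Human LUHMES neuronal precursors, differentiated 2 days then replated without cAMP and GDNF, exposed to compounds for 24 h. Neurite area imaged by high-content microscopy after calcein-AM live staining; Hoechst H-33342 for viability; bidirectional fit versus DMSO.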

[8] = UKN4_HCS_LUHMES_cell_viability: Viability Assessment in the University of Konstanz (UKN) Leist Lab Neurite Outgrowth Assay in human LUHMES cells (UKN4) (AID 2284232)
Method in brief: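 LUHMES precursors differentiated 2 days, replated at 30000 cells/well without cAMP/GDNF, then compound-treated 24 h. Viability from Hoechst H-33342 and calcein-AM live staining (30 min) by high-content fluorescence imaging; bidirectional fit versus DMSO.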

[9] = CCTE_Shafer_MEA_dev_firing_rate_mean: CCTE's Neural Network Formation Assay for Mean Firing Rate, Shafer Lab (AID 2284031)
Method in brief: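 Primary rat cortical neurons on 48-well MEA plates, exposed from plating day 0 with dosing renewed on DIV 5 and 9. Mean well firing rate over active electrodes, recorded days 5, 7, 9, 12, summarised as trapezoidal AUC.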

[10] = CCTE_Shafer_MEA_dev_per_burst_spike_percent: CCTE's Neural Network Formation Assay for Percent of Spikes in a Burst, Shafer Lab (AID 2284032)
Method in brief: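 Rat primary cortical neurons on 16-electrode MEA wells, dosed from plating day 0 for 12 days with renewal on DIV 5 and 9; spikes-in-bursts percentage averaged over bursting electrodes, collapsed as AUC across days 5, 7, 9, 12; loss direction versus DMSO.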

[11] = CCTE_Shafer_MEA_dev_active_electrodes_number: CCTE's Neural Network Formation Assay for Number of Active Electrodes, Shafer Lab (AID 2284040; active = hit-call score of the fitted dose curve at least 0.9, where 1 is the maximum)
Method in brief: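 Primary rat cortical neurons on 16-electrode MEA wells, exposed from day 0 through day 12 with compound renewed at DIV 5 and 9 feeds. Active electrodes (mean firing ≥5 spikes/min) counted at DIV 5, 7, 9, 12; trapezoidal AUC across days, loss-of-signal versus DMSO.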

[12] = CCTE_Shafer_MEA_dev_burst_rate: CCTE's Neural Network Formation Assay for Burst Rate, Shafer Lab (AID 2284042)
Method in brief: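 Primary rat cortical neurons on PEI-coated 48-well MEA plates (laminin added with cells at plating) (16 electrodes/well), exposed from plating to day 12, dosing renewed at DIV 5 and 9. Burst rate averaged over active electrodes, recorded DIV 5, 7, 9, 12, summarized as AUC; loss versus DMSO.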

[13] = CCTE_Shafer_MEA_dev_bursting_electrodes_number: CCTE's Neural Network Formation Assay for Number of Bursting Electrodes, Shafer Lab (AID 2284043; active = hit-call score of the fitted dose curve at least 0.9, where 1 is the maximum)
Method in brief: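 Primary rat cortical neurons were cultured on PEI-coated 48-well MEA plates (16 electrodes/well) and exposed from plating through day 12, with compound renewed at feeds on DIV 5 and 9. Electrodes bursting ≥1 per 2 min were counted on DIV 5, 7, 9, 12; trapezoidal AUC taken.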

[14] = CCTE_Shafer_MEA_dev_per_burst_interspike_interval: CCTE's Neural Network Formation Assay for Burst Interspike Interval, Shafer Lab (AID 2284044)
Method in brief: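 Readout is the average time between spikes inside single-electrode bursts, taken as a well mean across bursting electrodes. Cortical neurons from rat developed networks on MEA plates under continuous 12-day exposure; recordings on days 5, 7, 9 and 12 were integrated by trapezoidal AUC.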

[15] = CCTE_Shafer_MEA_dev_burst_duration_mean: CCTE's Neural Network Formation Assay for Mean Burst Duration, Shafer Lab (AID 2284045)
Method in brief: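 Primary rat cortical neurons on PEI-coated 16-electrode MEA wells, exposed from plating through day 12 with compound renewed at DIV 5 and 9; spontaneous activity recorded days 5, 7, 9, 12. Well-mean burst duration collapsed as trapezoidal AUC, fitted for loss versus DMSO.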

[16] = CCTE_Shafer_MEA_dev_interburst_interval_mean: CCTE's Neural Network Formation Assay for Mean Interburst Interval, Shafer Lab (AID 2284046);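 note: well-mean interburst interval of bursting electrodes as AUC over four recording days; curve fitted for decrease in interburst interval relative to DMSO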
Method in brief: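 Recordings on days 5, 7, 9 and 12 give well-mean interburst interval across actively bursting electrodes, summarized as area under the curve. Cultures: rat cortical neurons, continuous exposure from day 0, compound renewed at feeds; decrease analyzed versus DMSO.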

[17] = CCTE_Shafer_MEA_dev_inter_network_spike_interval_mean: CCTE's Neural Network Formation Assay for Mean Inter-network Spike Interval, Shafer Lab (AID 2284047)
Method in brief: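 Primary rat cortical neurons on 16-electrode MEA wells, exposed from plating day 0 through DIV 12, compound renewed at DIV 5 and 9 media changes. Mean interval between network-spike peaks recorded DIV 5, 7, 9, 12; collapsed as trapezoidal AUC, fitted downward versus DMSO.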

[18] = CCTE_Shafer_MEA_dev_network_spike_number: CCTE's Neural Network Formation Assay for Number of Network Spikes, Shafer Lab (AID 2284048)
Method in brief: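 Primary rat cortical neurons were seeded at 1.5 x 10^5 cells/well on PEI-coated 16-electrode MEA wells with laminin, exposed from plating day 0, compound renewed at DIV 5 and 9. Network spikes were recorded on days 5, 7, 9, 12 and summarized as trapezoidal AUC versus DMSO.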

[19] = CCTE_Shafer_MEA_dev_network_spike_peak: CCTE's Neural Network Formation Assay for Mean Number of Electrodes in Network Spike, Shafer Lab (AID 2284049)
Method in brief: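 Continuous 12-day exposure of rat cortical cultures, starting at plating, on MEA plates. Endpoint: electrodes participating in network-spike peaks, AUC across DIV 5–12, DMSO as negative control.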

[20] = CCTE_Shafer_MEA_dev_spike_duration_mean: CCTE's Neural Network Formation Assay for Mean Spike Duration, Shafer Lab (AID 2284051);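 note: mean network spike duration pooled as area under curve over DIV 5 to 12 recordings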
Method in brief: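 Primary rat cortical neurons on 16-electrode MEA wells (PEI-coated, laminin in plating drop), exposed from plating through DIV 12 with compound renewed at DIV 5 and 9. Mean network-spike duration recorded DIV 5, 7, 9, 12; trapezoidal AUC across days, DMSO baseline.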

[21] = CCTE_Shafer_MEA_dev_network_spike_duration_std: CCTE's Neural Network Formation Assay for Standard Deviation of Network Spike Duration, Shafer Lab (AID 2284052);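 note: area under curve of spike duration SD across recording days 5 to 12; hits are decreases in network spike duration SD versus DMSO vehicle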
Method in brief: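 Primary rat cortical neurons on PEI-coated 16-electrode MEA wells, exposed from plating day 0 through day 12 with compound renewed at DIV 5 and 9. Network spike duration SD recorded on days 5, 7, 9, 12, collapsed as trapezoidal AUC; loss-of-signal fit versus DMSO.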

[22] = CCTE_Shafer_MEA_dev_per_network_spike_spike_number_mean: CCTE's Neural Network Formation Assay for Mean Number of Spikes in a Network Spike, Shafer Lab (AID 2284053)
Method in brief: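 Primary rat cortical neurons on 48-well, 16-electrode MEA plates were exposed from plating to DIV 12, with dosing renewed on DIV 5 and 9. Spikes per network spike (0.05 s peak window) were recorded on DIV 5, 7, 9 and 12 and collapsed as trapezoidal AUC versus DMSO.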

[23] = CCTE_Shafer_MEA_dev_per_network_spike_spike_percent: CCTE's Neural Network Formation Assay for Percent of Spikes in a Network Spike, Shafer Lab (AID 2284054)
Method in brief: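 Primary rat cortical neurons on 16-electrode MEA wells (PEI-coated, laminin at plating), exposed from day 0 with renewal at DIV 5 and 9; spikes within 0.05 s of network-spike peaks over total spikes, AUC across days 5, 7, 9, 12.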

[24] = CCTE_Shafer_MEA_dev_LDH: CCTE's Lactate Dehydrogenase Assay for Cytotoxicity in the Neural Network Formation Assay, Shafer Lab (AID 2284068; active = hit-call score of the fitted dose curve at least 0.9, where 1 is the maximum;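 note: exposure for twelve days from plating with re-dosing on DIV 5 and 9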)
Method in brief: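 Primary rat cortical neurons were plated on PEI/laminin MEA plates and exposed from day 0 for twelve days, with compound renewed at DIV 5 and 9. Cytotoxicity was determined by spectrophotometric LDH assay relative to DMSO.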

[25] = CCTE_Shafer_MEA_dev_AB: CCTE's Alamar Blue Assay for Cytotoxicity in the Neural Network Formation Assay, Shafer Lab (AID 2284083; active = hit-call score of the fitted dose curve at least 0.9, where 1 is the maximum;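 note: twelve days of exposure from plating with re-dosing on DIV 5 and 9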)
Method in brief: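 Primary rat cortical neurons on PEI-coated 48-well MEA plates, 1.5 x 10^5 cells/well in laminin drop; compound exposure from day 0 of plating for twelve days, renewed at medium changes on DIV 5 and 9. Viability read as resazurin reduction by fluorescence, relative to DMSO.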

[26] = CCTE_Shafer_MEA_dev_mutual_information_norm: CCTE's Neural Network Formation Assay for Mutual Information Normalization, Shafer Lab (AID 2284091)
Method in brief: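 Rat cortical cultures, 48-well MEA, continuous exposure DIV 0–12 with full media/compound change DIV 5 and 9. Readout: inter-electrode mutual information, AxIS adaptive spike detection; AUC across DIV 5/7/9/12 recordings; DMSO baseline, negative fitting direction.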

[27] = CCTE_Shafer_MEA_dev_correlation_coefficient_mean: CCTE's Neural Network Formation Assay for Mean Correlation Coefficient, Shafer Lab (AID 2284093)
Method in brief: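 Spontaneous activity recorded on days 5, 7, 9 and 12 post-plating; pairwise spike correlations are averaged across active electrodes and collapsed to an area-under-curve. Rat cortical cultures are dosed from plating through 12 days, with compound renewed at media changes.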

Measured: AC50

Clc1ccc(COC(Cn2ccnc2)c2ccc(Cl)cc2Cl)cc1 (configuration not stated)
active: [1] 0.703 µM | [2] 0.327 µM
inactive: [3]

O.O=S(=O)([O-])[O-].[Mn+2]
inactive: [5] | [6] | [7] | [8]
active: [4] 18.8 µM

Brc1cc(Br)c(Oc2cc(Br)c(Br)cc2Br)cc1Br
active: [24] 7.47 µM
not listed: [1] | [2] | [3]
inactive: all other assays above
